Test results taken from article PMC3795721, “Screening for Protein-DNA Interactions by Automatable DNA-Protein Interaction ELISA”.

biological target: AT4G31550 (Arabidopsis thaliana, UniProt Q9SV15 228-325); assay: DPI-ELISA; DPI-ELISA, streptavidin 384-well plate, 1-2 pmol biotinylated dsDNA per well, crude native E. coli extract, anti-His detection; buffer as in Brand et al. [46],; high values mean tight binding; conditions: tags: C-terminal His (pET-DEST42); label: 5' biotin on forward strand; dsDNA, one strand shown
Sequence (Q9SV15 228-325): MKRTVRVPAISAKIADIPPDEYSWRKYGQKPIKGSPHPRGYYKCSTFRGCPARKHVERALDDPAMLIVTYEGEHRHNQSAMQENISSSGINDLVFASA

| Sequence | binding signal [absorbance] |
| --- | --- |
| AAAAAAGCGCGAATTCTAGAACTATAAAAA | 0.57 ± 0.113 |
| AAAAAAACGGGTTGTGAATGTGGAAGAAAA | 0.575 ± 0.148 |
| AAAAAATGAATCAATTTTTGGGCTTTAAAA | 0.52 ± 0.113 |
| AAAAAAGGAAAACGAGTTCATCTGGTAAAA | 0.585 ± 0.134 |
| AAAAAATTTCTCCTTCTTTGTTCTTCAAAA | 0.66 ± 0.141 |
| AAAAAAGAGAATTGTCAGTGCCCAACAAAA | 0.705 ± 0.106 |
| AAAAAACTCGCGCTTGCATCTGTGCGAAAA | 0.555 ± 0.0636 |
| AAAAAATACATTTGACTTTGGGTTTCAAAA | 3.4 ± 0.297 |
| AAAAAACGGTAAGTCGACAAAA | 0.545 ± 0.0354 |
| AAAAAAAGGGTGCTATTCGTCGACACAAAA | 0.63 ± 0.141 |
| AAAAAATGGAAGGAGAGGGATGAAATAAAA | 0.57 ± 0.156 |
| AAAAAACCGAGTGTTGCCAGTTGCAGAAAA | 0.655 ± 0.0919 |
| AAAAAATGTCTAGACTCGGACATTCGAAAA | 0.54 ± 0.0566 |
| AAAAAATTAATCCATGCTTATGTCTGAAAA | 0.71 ± 0.184 |
| AAAAAAAGTATCAAAGCCTAGGGCTGAAAA | 0.605 ± 0.205 |
| AAAAAATTCCTGTCCGCTCTCGCTCCAAAA | 0.685 ± 0.148 |
| AAAAAATCAACCATTATGGTATTACTAAAA | 0.79 ± 0.212 |
| AAAAAATTGGCACACATGATCTCGGGAAAA | 0.56 ± 0.113 |
| AAAAAAGATCTAGGCCTTGGGACTCAAAAA | 0.415 ± 0.0636 |
| AAAAAATGGGGCTCTGGCCCACCGTAAAAA | 0.525 ± 0.0778 |
| AAAAAACACAGCATTAGGCTATCGGTAAAA | 0.655 ± 0.134 |
| AAAAAATTCTTACTTTTGTCTTTACTAAAA | 0.79 ± 0.156 |
| AAAAAAGGGGTCCTTTTCCAATGTCTAAAA | 0.605 ± 0.0495 |
| AAAAAAACGGTGTCATAGTATTAGTGAAAA | 0.585 ± 0.134 |
